# Key:
# Assay in all cases: DAPPL (digital affinity profiling via proximity ligation, sequencing); 10 mM Tris-HCl pH 7.5, 50 mM NaCl, 1 mM DTT, 4% glycerol, room temperature, 30 min; GST-TFs on glutathione beads, 16-mer random dsDNA library, 0.1% formaldehyde crosslink after washing; high values mean tight binding
# FLI1 = target: T1, FLI1 (Homo sapiens, UniProt Q01543 1-452); conditions: protein: recombinant; tags: N-terminal GST; dsDNA, one strand shown
# T1 sequence: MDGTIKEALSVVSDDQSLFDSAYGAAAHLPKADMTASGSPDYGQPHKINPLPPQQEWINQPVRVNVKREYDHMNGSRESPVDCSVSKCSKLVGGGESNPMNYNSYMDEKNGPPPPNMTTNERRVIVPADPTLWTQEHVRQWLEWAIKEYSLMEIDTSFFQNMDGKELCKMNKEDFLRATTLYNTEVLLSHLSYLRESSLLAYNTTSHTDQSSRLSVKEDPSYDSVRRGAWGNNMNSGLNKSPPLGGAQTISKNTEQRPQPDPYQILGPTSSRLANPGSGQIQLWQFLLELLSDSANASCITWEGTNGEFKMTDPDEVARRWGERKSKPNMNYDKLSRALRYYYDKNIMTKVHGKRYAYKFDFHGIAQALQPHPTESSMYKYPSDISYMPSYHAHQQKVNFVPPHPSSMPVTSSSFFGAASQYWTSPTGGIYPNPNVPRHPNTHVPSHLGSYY
# Outline: (§1)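 GST fusions of human transcription factors were expressed in yeast and captured with glutathione beads. Once given DNA barcodes and pooled alongside a tag-only sample, they were incubated for 30 min at room temperature with 200 nmole of a random double-stranded 16-mer DNA library in Tris/NaCl/DTT/glycerol buffer, then washed, crosslinked (0.1% formaldehyde), proximity-ligated, PCR-amplified and sequenced on an Illumina NextSeq500. The binding signal of each hexamer is its read frequency for a factor divided by its frequency for the tag-only sample.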
# ELK1 = target: T2, ELK1 (Homo sapiens, UniProt P19419 1-428); conditions: protein: recombinant; tags: N-terminal GST; dsDNA, one strand shown
# T2 sequence: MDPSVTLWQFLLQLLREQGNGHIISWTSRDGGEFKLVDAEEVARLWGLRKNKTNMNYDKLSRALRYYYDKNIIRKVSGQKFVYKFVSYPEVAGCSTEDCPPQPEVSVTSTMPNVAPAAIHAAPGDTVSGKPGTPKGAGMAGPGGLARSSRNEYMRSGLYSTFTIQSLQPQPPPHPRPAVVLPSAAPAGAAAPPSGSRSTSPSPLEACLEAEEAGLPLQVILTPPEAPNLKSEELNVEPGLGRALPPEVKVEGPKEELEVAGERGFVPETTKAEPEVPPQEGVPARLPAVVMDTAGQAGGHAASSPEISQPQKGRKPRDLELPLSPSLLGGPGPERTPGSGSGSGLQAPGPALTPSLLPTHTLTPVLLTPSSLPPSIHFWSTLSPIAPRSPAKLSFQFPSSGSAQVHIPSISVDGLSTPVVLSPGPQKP
# Outline: as §1
# GABPA = target: T3, GABPA (Homo sapiens, UniProt Q06546 1-454); conditions: protein: recombinant; tags: N-terminal GST; dsDNA, one strand shown
# T3 sequence: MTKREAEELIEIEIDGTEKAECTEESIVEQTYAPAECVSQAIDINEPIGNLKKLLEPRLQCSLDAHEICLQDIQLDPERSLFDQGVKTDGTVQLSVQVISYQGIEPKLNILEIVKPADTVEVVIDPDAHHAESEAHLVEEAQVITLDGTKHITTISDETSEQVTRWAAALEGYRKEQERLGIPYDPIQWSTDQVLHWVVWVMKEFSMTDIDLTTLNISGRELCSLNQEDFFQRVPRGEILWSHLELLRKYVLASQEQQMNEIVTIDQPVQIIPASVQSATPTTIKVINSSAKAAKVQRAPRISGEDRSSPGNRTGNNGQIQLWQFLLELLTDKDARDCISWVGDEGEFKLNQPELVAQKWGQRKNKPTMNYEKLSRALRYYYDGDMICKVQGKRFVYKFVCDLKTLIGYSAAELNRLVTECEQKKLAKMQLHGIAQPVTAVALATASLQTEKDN
# Outline: as §1
# ERG = target: T4, ERG (Homo sapiens, UniProt P11308 1-479); conditions: protein: recombinant; tags: N-terminal GST; dsDNA, one strand shown
# T4 sequence: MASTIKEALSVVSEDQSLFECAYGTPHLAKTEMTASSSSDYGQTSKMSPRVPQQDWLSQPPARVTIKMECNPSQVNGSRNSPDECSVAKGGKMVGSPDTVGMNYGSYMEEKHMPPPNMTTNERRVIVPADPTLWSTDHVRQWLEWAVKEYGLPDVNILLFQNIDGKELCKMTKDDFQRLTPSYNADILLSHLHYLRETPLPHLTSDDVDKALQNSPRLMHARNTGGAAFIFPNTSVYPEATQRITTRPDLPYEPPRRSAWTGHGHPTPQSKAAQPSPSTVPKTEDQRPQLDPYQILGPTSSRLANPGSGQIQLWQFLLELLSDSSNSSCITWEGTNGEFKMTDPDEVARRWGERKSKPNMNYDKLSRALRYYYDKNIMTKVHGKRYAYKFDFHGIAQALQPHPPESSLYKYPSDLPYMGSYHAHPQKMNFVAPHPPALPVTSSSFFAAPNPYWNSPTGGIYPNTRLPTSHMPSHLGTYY
# Outline: as §1
# ELF1 = ELF1 (Homo sapiens, UniProt P32519 1-619); conditions: protein: recombinant; tags: N-terminal GST; dsDNA, one strand shown
# Chain of ELF1 (P32519 whole entry): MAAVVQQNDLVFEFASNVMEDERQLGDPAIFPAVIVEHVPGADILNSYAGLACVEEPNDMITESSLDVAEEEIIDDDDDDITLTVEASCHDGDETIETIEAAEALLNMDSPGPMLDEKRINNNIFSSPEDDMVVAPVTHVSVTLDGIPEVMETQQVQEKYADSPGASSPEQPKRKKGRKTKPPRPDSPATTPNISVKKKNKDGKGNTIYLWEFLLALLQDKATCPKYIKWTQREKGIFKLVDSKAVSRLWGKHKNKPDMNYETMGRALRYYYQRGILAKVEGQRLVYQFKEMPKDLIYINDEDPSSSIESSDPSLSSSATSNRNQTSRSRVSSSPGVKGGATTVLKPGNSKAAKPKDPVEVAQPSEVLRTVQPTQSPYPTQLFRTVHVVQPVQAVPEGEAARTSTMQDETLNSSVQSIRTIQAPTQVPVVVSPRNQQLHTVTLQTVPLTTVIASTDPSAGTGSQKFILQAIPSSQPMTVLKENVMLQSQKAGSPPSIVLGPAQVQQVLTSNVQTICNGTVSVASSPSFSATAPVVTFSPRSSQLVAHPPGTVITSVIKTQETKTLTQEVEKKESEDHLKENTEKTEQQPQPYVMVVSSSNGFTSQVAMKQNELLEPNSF
# Outline: as §1
# EHF = target: T5, EHF (Homo sapiens, UniProt Q9NZC4 1-300); conditions: protein: recombinant; tags: N-terminal GST; dsDNA, one strand shown
# T5 sequence: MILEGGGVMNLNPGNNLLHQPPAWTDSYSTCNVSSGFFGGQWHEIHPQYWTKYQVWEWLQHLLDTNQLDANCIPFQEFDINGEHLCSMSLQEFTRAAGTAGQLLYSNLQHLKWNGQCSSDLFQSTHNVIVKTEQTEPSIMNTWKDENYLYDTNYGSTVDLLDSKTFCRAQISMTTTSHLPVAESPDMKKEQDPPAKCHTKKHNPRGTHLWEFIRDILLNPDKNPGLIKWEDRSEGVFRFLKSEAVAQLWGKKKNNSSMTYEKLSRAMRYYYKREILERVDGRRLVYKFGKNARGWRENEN
# Outline: as §1
# SPI1 = SPI1 (Homo sapiens, UniProt P17947 1-270); conditions: protein: recombinant; tags: N-terminal GST; dsDNA, one strand shown
# Outline: as §1
# SPIB = SPIB (Homo sapiens, UniProt Q01892 1-262); conditions: protein: recombinant; tags: N-terminal GST; dsDNA, one strand shown
# Chain of SPIB (Q01892 whole entry): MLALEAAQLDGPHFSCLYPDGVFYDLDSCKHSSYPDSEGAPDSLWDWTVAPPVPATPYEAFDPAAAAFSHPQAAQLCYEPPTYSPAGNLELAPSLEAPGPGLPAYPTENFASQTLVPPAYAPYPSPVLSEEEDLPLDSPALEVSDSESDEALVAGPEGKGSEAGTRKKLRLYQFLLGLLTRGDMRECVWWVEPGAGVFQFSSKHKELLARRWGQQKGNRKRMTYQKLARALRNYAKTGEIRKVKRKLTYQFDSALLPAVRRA
# Outline: as §1
# ELK3 = target: T6, ELK3 (Homo sapiens, UniProt P41970 1-407); conditions: protein: recombinant; tags: N-terminal GST; dsDNA, one strand shown
# T6 sequence: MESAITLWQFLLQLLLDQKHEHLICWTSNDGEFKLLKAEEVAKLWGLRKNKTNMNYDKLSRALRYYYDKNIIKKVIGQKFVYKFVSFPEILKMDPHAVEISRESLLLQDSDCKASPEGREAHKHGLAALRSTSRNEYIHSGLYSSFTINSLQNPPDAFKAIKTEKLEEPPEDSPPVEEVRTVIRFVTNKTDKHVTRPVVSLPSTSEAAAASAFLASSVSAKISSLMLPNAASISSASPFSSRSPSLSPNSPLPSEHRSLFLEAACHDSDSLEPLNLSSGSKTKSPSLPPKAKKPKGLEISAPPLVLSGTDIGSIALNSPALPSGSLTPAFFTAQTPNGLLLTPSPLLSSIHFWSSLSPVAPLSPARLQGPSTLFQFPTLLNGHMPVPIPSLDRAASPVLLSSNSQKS
# Outline: as §1
# FEV = target: T7, FEV (Homo sapiens, UniProt Q99581 1-238); conditions: protein: recombinant; tags: N-terminal GST; dsDNA, one strand shown
# T7 sequence: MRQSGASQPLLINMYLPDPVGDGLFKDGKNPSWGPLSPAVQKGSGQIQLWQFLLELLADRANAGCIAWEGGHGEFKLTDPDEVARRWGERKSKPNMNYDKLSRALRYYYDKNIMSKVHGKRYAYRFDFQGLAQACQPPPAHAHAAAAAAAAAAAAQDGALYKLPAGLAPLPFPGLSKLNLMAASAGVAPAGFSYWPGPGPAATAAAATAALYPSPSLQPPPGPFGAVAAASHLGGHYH
# Outline: as §1
# ETV5 = ETV5 (Homo sapiens, UniProt P41161 1-510); conditions: protein: recombinant; tags: N-terminal GST; dsDNA, one strand shown
# Chain of ETV5 (P41161 whole entry): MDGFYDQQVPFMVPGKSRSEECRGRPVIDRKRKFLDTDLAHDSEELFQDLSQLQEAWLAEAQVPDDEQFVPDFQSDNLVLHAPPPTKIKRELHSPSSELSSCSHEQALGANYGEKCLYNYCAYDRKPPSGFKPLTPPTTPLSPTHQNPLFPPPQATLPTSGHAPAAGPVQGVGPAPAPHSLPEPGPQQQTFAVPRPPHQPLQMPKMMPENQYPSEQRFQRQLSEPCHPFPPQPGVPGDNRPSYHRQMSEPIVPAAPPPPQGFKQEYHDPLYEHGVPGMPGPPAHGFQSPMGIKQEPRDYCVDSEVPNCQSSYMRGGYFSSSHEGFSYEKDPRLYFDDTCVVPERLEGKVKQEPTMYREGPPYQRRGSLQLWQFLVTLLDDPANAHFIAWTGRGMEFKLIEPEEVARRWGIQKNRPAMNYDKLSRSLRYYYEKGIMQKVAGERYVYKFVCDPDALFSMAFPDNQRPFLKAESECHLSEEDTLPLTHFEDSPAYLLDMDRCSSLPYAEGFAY
# Outline: as §1
# HSF1 = HSF1 (Homo sapiens, UniProt Q00613 1-529); conditions: protein: recombinant; tags: N-terminal GST; chain copies: 3; dsDNA, one strand shown
# Chain of HSF1 (Q00613 whole entry): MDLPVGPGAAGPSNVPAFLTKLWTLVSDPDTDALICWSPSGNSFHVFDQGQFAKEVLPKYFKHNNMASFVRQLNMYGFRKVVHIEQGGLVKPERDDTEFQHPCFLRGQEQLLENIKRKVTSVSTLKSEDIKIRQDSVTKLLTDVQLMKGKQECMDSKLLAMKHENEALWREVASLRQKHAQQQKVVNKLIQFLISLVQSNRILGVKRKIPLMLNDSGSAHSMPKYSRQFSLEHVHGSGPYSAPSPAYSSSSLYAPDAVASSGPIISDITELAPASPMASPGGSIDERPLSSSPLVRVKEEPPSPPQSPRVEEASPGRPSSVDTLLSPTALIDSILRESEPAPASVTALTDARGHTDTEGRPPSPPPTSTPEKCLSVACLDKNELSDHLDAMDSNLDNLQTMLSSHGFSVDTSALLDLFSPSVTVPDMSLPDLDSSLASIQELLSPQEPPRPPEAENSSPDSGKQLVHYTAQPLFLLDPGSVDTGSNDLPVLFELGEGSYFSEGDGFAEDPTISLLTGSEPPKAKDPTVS
# Outline: as §1
# SPIC = target: T8, SPIC (Homo sapiens, UniProt Q8N5J4 1-248); conditions: protein: recombinant; tags: N-terminal GST; dsDNA, one strand shown
# T8 sequence: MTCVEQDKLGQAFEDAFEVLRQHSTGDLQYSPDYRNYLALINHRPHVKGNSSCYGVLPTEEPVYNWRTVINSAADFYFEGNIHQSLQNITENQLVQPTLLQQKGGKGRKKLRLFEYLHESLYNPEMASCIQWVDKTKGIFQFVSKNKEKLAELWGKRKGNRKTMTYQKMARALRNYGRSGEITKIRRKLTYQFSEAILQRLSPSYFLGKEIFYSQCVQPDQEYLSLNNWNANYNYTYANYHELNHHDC
# Outline: as §1
# ELF4 = ELF4 (Homo sapiens, UniProt Q99607 1-663); conditions: protein: recombinant; tags: N-terminal GST; dsDNA, one strand shown
# Chain of ELF4 (Q99607 whole entry): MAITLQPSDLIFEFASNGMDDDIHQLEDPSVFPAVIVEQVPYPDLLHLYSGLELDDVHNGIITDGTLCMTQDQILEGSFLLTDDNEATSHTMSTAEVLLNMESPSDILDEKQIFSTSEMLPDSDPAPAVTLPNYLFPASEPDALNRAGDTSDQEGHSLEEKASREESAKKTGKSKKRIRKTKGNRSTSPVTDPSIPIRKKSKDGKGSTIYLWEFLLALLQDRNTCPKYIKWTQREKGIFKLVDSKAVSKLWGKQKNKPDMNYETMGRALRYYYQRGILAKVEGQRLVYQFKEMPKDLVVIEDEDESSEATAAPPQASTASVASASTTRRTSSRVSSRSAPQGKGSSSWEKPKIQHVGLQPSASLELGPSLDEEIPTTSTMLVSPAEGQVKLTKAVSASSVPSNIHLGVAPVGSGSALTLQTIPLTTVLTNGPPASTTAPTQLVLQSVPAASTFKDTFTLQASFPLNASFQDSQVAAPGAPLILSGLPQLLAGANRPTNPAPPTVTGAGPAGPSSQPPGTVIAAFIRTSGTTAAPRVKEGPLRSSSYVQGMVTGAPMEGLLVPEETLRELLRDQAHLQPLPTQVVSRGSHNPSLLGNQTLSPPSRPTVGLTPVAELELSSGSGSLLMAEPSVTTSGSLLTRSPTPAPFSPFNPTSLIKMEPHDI
# Outline: as §1
# ELK4 = target: T9, ELK4 (Homo sapiens, UniProt P28324-2 1-405); conditions: protein: recombinant; tags: N-terminal GST; dsDNA, one strand shown
# T9 sequence: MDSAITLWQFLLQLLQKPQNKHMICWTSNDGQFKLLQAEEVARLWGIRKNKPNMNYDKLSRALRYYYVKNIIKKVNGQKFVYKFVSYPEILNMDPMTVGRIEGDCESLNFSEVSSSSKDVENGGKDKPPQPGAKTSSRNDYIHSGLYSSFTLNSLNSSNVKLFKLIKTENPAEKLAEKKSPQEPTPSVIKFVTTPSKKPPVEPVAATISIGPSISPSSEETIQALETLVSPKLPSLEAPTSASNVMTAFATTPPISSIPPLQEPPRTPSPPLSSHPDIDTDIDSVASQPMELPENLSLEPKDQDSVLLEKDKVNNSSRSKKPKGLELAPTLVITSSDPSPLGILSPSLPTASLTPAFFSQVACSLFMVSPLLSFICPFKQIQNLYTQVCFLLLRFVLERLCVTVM
# Outline: as §1
# ETV2 = target: T10, ETV2 (Homo sapiens, UniProt O00321 1-342); conditions: protein: recombinant; tags: N-terminal GST; dsDNA, one strand shown
# T10 sequence: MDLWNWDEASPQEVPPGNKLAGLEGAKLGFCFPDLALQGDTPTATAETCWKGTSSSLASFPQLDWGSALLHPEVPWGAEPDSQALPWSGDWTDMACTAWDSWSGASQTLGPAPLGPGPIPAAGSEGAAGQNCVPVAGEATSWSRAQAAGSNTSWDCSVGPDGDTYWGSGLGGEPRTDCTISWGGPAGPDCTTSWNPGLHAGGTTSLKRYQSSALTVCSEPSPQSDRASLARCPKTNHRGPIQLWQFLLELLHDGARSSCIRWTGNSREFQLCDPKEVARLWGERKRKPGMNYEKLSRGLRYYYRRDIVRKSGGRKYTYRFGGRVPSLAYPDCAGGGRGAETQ
# Outline: as §1
# ELF3 = target: T11, ELF3 (Homo sapiens, UniProt P78545 1-371); conditions: protein: recombinant; tags: N-terminal GST; dsDNA, one strand shown
# T11 sequence: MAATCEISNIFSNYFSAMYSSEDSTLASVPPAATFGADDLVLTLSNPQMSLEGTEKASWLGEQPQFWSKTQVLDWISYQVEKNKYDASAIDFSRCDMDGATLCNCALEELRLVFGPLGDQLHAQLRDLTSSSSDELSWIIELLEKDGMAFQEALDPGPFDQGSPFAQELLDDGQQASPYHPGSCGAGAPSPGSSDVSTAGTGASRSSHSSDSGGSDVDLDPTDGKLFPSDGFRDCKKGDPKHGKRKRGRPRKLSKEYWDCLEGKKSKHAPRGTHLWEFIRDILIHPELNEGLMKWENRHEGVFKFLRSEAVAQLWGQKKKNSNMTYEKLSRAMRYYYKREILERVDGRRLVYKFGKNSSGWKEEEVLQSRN
# Outline: as §1
# CRX = CRX (Homo sapiens, UniProt O43186 1-299); conditions: protein: recombinant; tags: N-terminal GST; dsDNA, one strand shown
# Chain of CRX (O43186 whole entry): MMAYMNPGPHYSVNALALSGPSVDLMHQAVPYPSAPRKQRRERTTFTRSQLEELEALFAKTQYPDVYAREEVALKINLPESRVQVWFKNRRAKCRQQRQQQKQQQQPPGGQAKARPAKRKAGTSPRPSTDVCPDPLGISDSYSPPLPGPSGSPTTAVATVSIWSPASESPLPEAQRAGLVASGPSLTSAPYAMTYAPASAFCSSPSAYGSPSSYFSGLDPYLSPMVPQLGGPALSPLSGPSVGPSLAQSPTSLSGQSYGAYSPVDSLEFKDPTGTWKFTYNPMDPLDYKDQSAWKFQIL
# Outline: as §1
# ETV1 = ETV1 (Homo sapiens, UniProt P50549 1-477); conditions: protein: recombinant; tags: N-terminal GST; dsDNA, one strand shown
# Chain of ETV1 (P50549 whole entry): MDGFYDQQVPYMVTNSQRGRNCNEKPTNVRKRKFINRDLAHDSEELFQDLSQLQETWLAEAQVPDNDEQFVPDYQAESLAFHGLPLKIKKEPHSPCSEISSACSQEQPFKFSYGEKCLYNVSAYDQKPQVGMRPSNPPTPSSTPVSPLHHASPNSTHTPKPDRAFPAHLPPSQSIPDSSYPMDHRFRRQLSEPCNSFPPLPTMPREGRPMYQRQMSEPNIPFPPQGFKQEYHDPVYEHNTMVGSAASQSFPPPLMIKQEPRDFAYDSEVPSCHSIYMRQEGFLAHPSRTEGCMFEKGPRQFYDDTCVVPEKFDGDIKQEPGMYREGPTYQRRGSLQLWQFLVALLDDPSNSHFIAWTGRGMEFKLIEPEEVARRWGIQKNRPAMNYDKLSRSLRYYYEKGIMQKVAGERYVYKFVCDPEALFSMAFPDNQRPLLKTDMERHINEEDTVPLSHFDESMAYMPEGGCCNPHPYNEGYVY
# Outline: as §1
sequence,measurement,setting,value
TGCGAA,binding signal,FLI1,"1.21 fold enrichment (6-mer frequency, TF over GST control)"
same,binding signal,ELK1,"1.2 fold enrichment (6-mer frequency, TF over GST control)"
same,binding signal,GABPA,"1.07 fold enrichment (6-mer frequency, TF over GST control)"
same,binding signal,ERG,"1.16 fold enrichment (6-mer frequency, TF over GST control)"
same,binding signal,ELF1,"1.23 fold enrichment (6-mer frequency, TF over GST control)"
same,binding signal,EHF,"1.18 fold enrichment (6-mer frequency, TF over GST control)"
same,binding signal,SPI1,"1.26 fold enrichment (6-mer frequency, TF over GST control)"
same,binding signal,SPIB,"1.22 fold enrichment (6-mer frequency, TF over GST control)"
same,binding signal,ELK3,"1.07 fold enrichment (6-mer frequency, TF over GST control)"
same,binding signal,FEV,"1.14 fold enrichment (6-mer frequency, TF over GST control)"
same,binding signal,ETV5,"1.23 fold enrichment (6-mer frequency, TF over GST control)"
same,binding signal,HSF1,"1.21 fold enrichment (6-mer frequency, TF over GST control)"
same,binding signal,SPIC,"1.02 fold enrichment (6-mer frequency, TF over GST control)"
same,binding signal,ELF4,"1.21 fold enrichment (6-mer frequency, TF over GST control)"
same,binding signal,ELK4,"1.19 fold enrichment (6-mer frequency, TF over GST control)"
same,binding signal,ETV2,"1.18 fold enrichment (6-mer frequency, TF over GST control)"
same,binding signal,ELF3,"1.14 fold enrichment (6-mer frequency, TF over GST control)"
same,binding signal,CRX,"1.06 fold enrichment (6-mer frequency, TF over GST control)"
same,binding signal,ETV1,"1.19 fold enrichment (6-mer frequency, TF over GST control)"
